Source: PubChem BioAssay (NCATS)
Records with an inconclusive call do not appear. A number with no mark means an inactive call. Active and inactive are the calls of the source. Calls follow the shape of the dose curve; as a rule, active = well fitted inhibition curve with a large enough effect; inconclusive = small, poorly fitted or top-dose-only effect; inactive = no such curve, though single readings can be large or run the other way.

These compounds were tested on Zika virus NS2B-NS3 protease (unlinked complex) (assay: Primary screen GU Rhodamine qHTS for Zika virus inhibitors: Unlinked NS2B-NS3 protease assay (AID 1347159; also: nearly all actives have a fitted effect of over 60% in size)). Details: Recombinant ZIKV NS2B-NS3 protease, Rhodamine110 substrate fluorescence; series mostly up to 107 µM; activity change, negative = inhibition: at the top concentration.
Summary of the method: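 Noncovalent NS2B hydrophilic domain/NS3 protease complex (25 nM final) in 10 mM Tris-HCl pH 8.0, 0.01% Tween 20, preincubated 15 min with compounds (up to 114 microM), then 1.5 microM Rhodamine110 substrate. Fluorescence change over 15 min fitted to 4-parameter Hill.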
% is scaled to controls: 0 for no effect and ±100 for the full control effect.

| SMILES | activity change, negative = inhibition |
| --- | --- |
| COC1CC(OC2CCC3(C=O)C(CCC4C3CCC3(C)C(C5=CC(=O)OC5)CCC43O)C2)OC(C)C1OC1OC(CO)C(O)C(O)C1O (stereo not drawn) | -17.3% [at 32.5 µM] |

Each compound was assayed on Zika virus NS2B-NS3 protease (linked construct) (assay: Primary screen NINDS Rhodamine qHTS for Zika virus inhibitors (AID 1347160; also: nearly all actives have a fitted effect of over 55% in size; also: potency is read from the fitted curve at half-maximal effect)). Details: purified NS2B-NS3 protease, Rhodamine110 substrate fluorescence; series mostly up to 57.1 µM; activity change, negative = inhibition: at the top concentration.
Summary of the method: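 Purified NS2B-NS3 protease with the NS2B hydrophilic domain joined by a flexible linker (25 nM) in 10 mM Tris-HCl pH 8.0, 0.01% Tween 20, preincubated 15 min at RT with compound; Rhodamine110 peptide substrate 1.5 µM; fluorescence change over 15 min; 4-parameter Hill fit.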

| SMILES | activity change, negative = inhibition | outcome | Potency |
| --- | --- | --- | --- |
| COC1=CC(=O)O[C@@H](CCc2ccccc2)C1 | 22.4% | – | – |
| O=C(N1CCOCC1)N1CCN(c2ccc(Cl)cc2)CC1 | 0.0324% | – | – |
| CCN1C[C@]2(COC)[C@H](O)C[C@H](OC)[C@]34[C@@H]5C[C@]6(O)[C@H](OC(=O)c7ccccc7)[C@@H]5[C@@](O)([C@H]([C@H](OC)[C@H]23)[C@@H]14)[C@@H](O)[C@@H]6OC | 2.92% [at 33.1 µM] | – | – |
| C/C=C(\C)C(=O)OC1CC2C(C)(C)OC(=O)CC(OC(C)=O)C2(C)C2CC(OC(=O)C(C)C)C3(C)C(c4ccoc4)CC4OC43C12C (stereo not drawn) | 2.49% [at 15.1 µM] | – | – |
| C[C@H]1C(=O)O[C@H]2[C@H](O)[C@]34C5OC(=O)[C@]3(O[C@@H]3OC(=O)[C@H](O)C34[C@H](C(C)(C)C)[C@H]5O)C12O (stereo partly drawn) | 15.6% [at 33.1 µM] | – | – |
| CCN1C[C@]2(OC(=O)c3ccccc3NC(C)=O)CC[C@H](OC)[C@@]34[C@@H]2C[C@@H]([C@@H]13)[C@@]1(O)C[C@H](OC)[C@H]2C[C@@H]4[C@]1(O)[C@H]2OC | – | inactive | – |
| CC[C@H]1CN2CC[C@H]1C[C@@H]2[C@@H](O)c1ccnc2ccc(OC)cc12 | 28.3% [at 33.1 µM] | – | – |
| Oc1ccc2c3c1O[C@H]1[C@H](N(CCCl)CCCl)CC[C@@]4(O)[C@@H](C2)N(CC2CC2)CC[C@]314 | – | inactive [at 10.7 µM] | – |
| C/C=C(\C)C(=O)O[C@H]1[C@H](OC(C)=O)[C@]2(CO)[C@H](O)[C@H](O)[C@]3(C)C(=CCC4[C@@]5(C)CC[C@H](O[C@@H]6O[C@H](C(=O)O)[C@@H](O)[C@H](O[C@@H]7OC[C@H](O)[C@H](O[C@@H]8OC[C@H](O)[C@H](O)[C@H]8O)[C@H]7O)[C@H]6O[C@@H]6O[C@H](CO)[C@@H](O)[C@H](O)[C@H]6O)C(C)(C)C5CC[C@]43C)[C@@H]2CC1(C)C (stereo partly drawn) | 4.93% [at 10.7 µM] | – | – |
| COCC1OC(=O)c2coc3c2C1(C)C1=C(C3=O)C2CCC(=O)C2(C)CC1O (stereo not drawn) | 21% [at 33.1 µM] | – | – |
| COC1CC(=O)C23C(=O)NC(CC(C)C)C2C(C)=C(C)C(OO)C3/C=C(\C)CCC(O)C1O (stereo not drawn) | -0.736% [at 33.1 µM] | – | – |
| COc1cc2c(cc1OC)[C@@]13CCN4CC5=CCO[C@H]6CC(=O)N2[C@H]1[C@H]6[C@H]5C[C@H]43 | -2.43% [at 33.1 µM] | – | – |
| CC1C/C=C/C(O)C(O)CC/C=C/c2cc(O)cc(O)c2C(=O)O1 (stereo not drawn) | -7.75% [at 33.1 µM] | – | – |
| CC(=O)OC1CC(O)C2(C)C(CC(OC(C)=O)C3(C)C2CCC2(C)C(c4ccoc4)C(=O)C4OC423)C1(C)C (stereo not drawn) | 11.4% [at 33.1 µM] | – | – |
| CCCN1CCO[C@H]2c3cc(O)ccc3OC[C@@H]21 | – | inactive | – |
| CC(=O)O[C@H]1C[C@@H](OC(C)=O)C(C)(C)C2C[C@@H](O)[C@]3(C)C(CC[C@@]4(C)[C@H](C5=CC(=O)OC5O)C[C@H]5O[C@]543)[C@]21C (stereo partly drawn) | -9.47% [at 33.1 µM] | – | – |

| SMILES | activity change, negative = inhibition | outcome | Potency |
| --- | --- | --- | --- |
| CC(CCc1ccc(O)cc1)O[C@@H]1O[C@H](CO[C@H]2OC[C@](O)(CO)[C@H]2O)[C@@H](O)[C@H](O)[C@H]1O (stereo partly drawn) | 2.72% [at 33.1 µM] | – | – |
| N#C[C@@H](O[C@@H]1O[C@H](CO[C@@H]2O[C@H](CO)[C@@H](O)[C@H](O)[C@H]2O)[C@@H](O)[C@H](O)[C@H]1O)c1ccccc1 | – | inactive [at 33.1 µM] | – |
| CC(C)(C)c1cc(C(C)(C)C)c2c(c1)C(O)(C(F)(F)F)C(=O)O2 (stereo not drawn) | – | – | 12.6 µM (active) |
| COc1cc(C(=O)O[C@H]2[C@@H]3C=CO[C@@H](O[C@@H]4O[C@H](CO)[C@@H](O)[C@H](O)[C@H]4O)[C@@H]3[C@@]3(CO)O[C@@H]23)ccc1O | – | inactive [at 33.1 µM] | – |
| COC1=CC(=O)O[C@@H](/C=C/c2ccccc2)C1 | 2.13% | – | – |
| CC(=O)OC12C(O)C(C)C3(O)C4C=C(C)C(=O)C4CC(CO)=CC3C1C2(C)C (stereo not drawn) | – | inactive [at 33.1 µM] | – |
| COC(=O)C1(C)CCC(O)C2(C)c3c(O)cc(C(C)C)cc3C(O)C(OC(C)=O)C12 (stereo not drawn) | 25.4% [at 33.1 µM] | – | – |
| CC1=C2C[C@H]3[C@@H](CC=C4C[C@@H](O)CC[C@@]43C)[C@@H]2CC[C@]12O[C@@H]1C[C@H](C)CN[C@H]1[C@H]2C | 8.46% | – | – |
| COC1CC(O[C@H]2CC[C@@]3(C)C(=CCC4C3C(O)[C@@H](O)[C@]3(C)[C@@H](C(C)=O)CC[C@]43O)C2)OC(C)C1OC1CC(OC)C(OC2OC(C)C(O)C(O)C2O)C(C)O1 (stereo partly drawn) | 17.3% [at 15.1 µM] | – | – |
| CN1[C@H]2C[C@H](OC(=O)[C@H](CO)c3ccccc3)C[C@@H]1[C@@H](O)C2 | 2.1% | – | – |
| CC(=O)OC1CC(O)C(C)(C)C2CC(OC(C)=O)C3(C)C(CCC4(C)C(c5ccoc5)C(=O)C5OC543)C12C (stereo not drawn) | -1.56% [at 33.1 µM] | – | – |
| CN1[C@@H]2CC[C@H]1CC(OC(=O)C1C=Nc3ccccc31)C2 (stereo partly drawn) | 5.25% | – | – |
| C[C@@]12C[C@@H](c3ccoc3)OC(=O)C1CC[C@]1(C)[C@H]2[C@H]2C=C[C@]1(O)C(=O)O2 (stereo partly drawn) | 16.3% [at 33.1 µM] | – | – |
| CN1C(=O)c2ccccc2NC(=O)C1Cc1ccccc1 (stereo not drawn) | – | inactive | – |
| CN(C(=O)Cc1ccccc1)C(CN1CCCC1)c1ccccc1 (stereo not drawn) | 9.37% | – | – |
| N#CC(OC1OC(COC2OC(CO)C(O)C(O)C2O)C(O)C(O)C1O)c1ccccc1 (stereo not drawn) | 19.3% [at 33.1 µM] | – | – |
